# Experiment: qHTS profiling of inhibitors of Plasmodium falciparum (HB3) proliferation (acoustic dispense)
# Settings: P. falciparum HB3 in erythrocytes, SYBR Green, 72 h; at 49.8 µM (top of the series) unless noted
# Excerpt: Plasmodium falciparum is a virulent malarial parasite that kills 1-2 million people worldwide each year. Transmitted by mosquitoes, the sporozoite form of the parasite enters the blood stream to infect hepatocytes, where they become merozoites that infect red blood cells (erythrocytes). Within erythrocytes, merozoites begin a […] cycle of growth and division, after which the parasite is released to infect new red blood cells. Gametocytes, which form within erythrocytes as well, circulate in the bloodstream and are ingested by the mosquito, thereby completing the life cycle. To profile malarial isolates for differential chemical responses and to identify inhibitors of malarial growth, an assay that measures P. falciparum growth and replication within erythrocytes was employed. This assay uses a DNA binding fluorescent dye (SYBR Green) to detect parasite DNA following cell lysis. Because mature erythrocytes lack DNA, only Plasmodium-derived DNA is detected.
# The SYBR Green viability assay was adapted from a method described previously (Plouffe et al., 2008). For screening 3 ul culture medium was dispensed into 1536 well black clear bottom plates (Aurora Biotechnologies) using a Multidrop Combi (Thermo Fisher Scientific Inc.), 23 nL of compounds in DMSO were added by an acoustic dispenser (EDC Biosystems), and 5 ul of erythrocytes infected with P. falciparum (0.3% parasitemia, 2.5% hematocrit final concentration) were added. The plates were incubated at 37 C in a humidified incubator in 5% CO2 for 72 h, and 2 ul lysis buffer (20 mM Tris HCl, 10 mM EDTA, 0.16% saponin, 1.6% triton X, 10X SYBR Green I supplied as 10,000X […] by Invitrogen) was added to each well. The plates were mixed for 25 sec with gentle shaking and incubated overnight at room temperature in the dark. The following morning, fluorescence intensity at 485(14) nm excitation and 535(25) nm emission wavelengths was measured on an EnVision (Perkin Elmer) plate reader. Plate reads were normalized relative to the control inhibitor (0.29 uM artemisinin) and vehicle (DMSO) wells present on each plate and then corrected by an algorithm using vehicle-only control plates at the beginning and end of the compound plate stack.
row,Compound,"activity (normalised, proliferation)"
1,CC[C@@]1(O)C[C@H](O[C@H]2C[C@H](N(C)C)[C@H](O[C@H]3C[C@H](O)[C@H](O[C@H]4CCC(=O)[C@H](C)O4)[C@H](C)O3)[C@H](C)O2)c2c(cc3c(c2O)C(=O)c2c(O)cccc2C3=O)[C@@H]1C(=O)OC,-2.68%
2,C[C@@H]1CCC2[C@@H](C)[C@@H](O)O[C@@H]3O[C@@]4(C)CC[C@@H]1[C@@]23OO4 (stereo not given in full),-0.43%
3,CN(C)c1ccc(C(=C2C=CC(=[N+](C)C)C=C2)c2ccc(N(C)C)cc2)cc1,108%
4,Nc1ccc(-c2ccc3ncc4ccc(=O)n(-c5cccc(C(F)(F)F)c5)c4c3c2)cn1,-1.37%
5,CN(C)c1ccc2nc3ccc(=[N+](C)C)cc-3sc2c1,19.1%
6,CCOC(=O)[C@H](CCc1ccccc1)N[C@H]1CS[C@H](c2cccs2)CN(CC(=O)O)C1=O,67.9%
7,CC1(CN2CCC(n3c(=O)[nH]c4ccccc43)CC2)OCc2ccccc2-n2cccc21 (stereo not given),24.8%
8,COc1cc(C)c2c(Oc3cccc(C(F)(F)F)c3)c(OC)cc(NCCCC(C)N)c2n1 (stereo not given),-2.19%
9,CC1(C)N=C(N)N=C(N)N1c1ccc(Cl)cc1,-0.199%
10,Cn1cc(C2=C(c3c4n(c5ccccc35)CCC(CN)C4)C(=O)NC2=O)c2ccccc21 (stereo not given),-0.862%
11,CO[C@H]1C=CO[C@@]2(C)Oc3c(C)c(O)c4c(O)c(c(C=NN5CCN(C)CC5)c(O)c4c3C2=O)NC(=O)C(C)=CC=C[C@H](C)[C@H](O)[C@@H](C)[C@@H](O)[C@@H](C)[C@H](OC(C)=O)[C@H]1C,-0.914% [at 16.5 µM]
12,C=CCn1c(=O)c2cnc(Nc3ccc(N4CCN(C)CC4)cc3)nc2n1-c1cccc(C(C)(C)O)n1,-0.406%
13,CCC(C=C[C@@H]1OC(=O)C=C[C@H]1C)=C[C@H](C)CC=CC(C)=C[C@@H](C)C(=O)[C@@H](C)[C@H](O)[C@@H](C)CC(C)=CC(=O)O,105% [at 1.88 µM]
14,CCC(=O)N1CCN(c2ccc(-n3c(=O)ccc4cnc5ccc(-c6cnc7ccccc7c6)cc5c43)cc2C(F)(F)F)CC1,0.244%
15,CC(C)N=C(N)N=C(N)Nc1ccc(Cl)cc1,-0.113%
16,Cn1c(=O)c(-c2c(Cl)cccc2Cl)cc2cnc(Nc3cccc(C(=O)O)c3)nc21,16.3%
17,C[C@@H](Oc1ccc2[nH]nc(C=Cc3cnn(CCO)c3)c2c1)c1c(Cl)cncc1Cl,1.95%
18,Cc1cnc(Nc2ccc(CN3CCOCC3)cc2)nc1Nc1cccc(S(=O)(=O)NC(C)(C)C)c1,0.609%
19,CC(=NNC(=S)N1CCC1)c1ccccn1,-0.583%
20,CC(C)C[C@H](NC(=O)[C@H](CCc1ccccc1)NC(=O)CN1CCOCC1)C(=O)N[C@@H](Cc1ccccc1)C(=O)N[C@@H](CC(C)C)C(=O)[C@@]1(C)CO1,0.732%

row,Compound,"activity (normalised, proliferation)"
1,Cn1c2ccccc2c2c3c(c4c5ccccc5n(CCC#N)c4c21)CNC3=O,106%
2,CN(C(=O)OC(C)(C)C)[C@@H](Cc1ccc(O[S+](=O)([O-])c2cccc3cnccc23)cc1)C(=O)N1CCN(C(=O)OCc2ccccc2)CC1,2.29%
3,CS(=O)(=O)CCNCc1ccc(-c2ccc3ncnc(Nc4ccc(OCc5cccc(F)c5)c(Cl)c4)c3c2)o1,7.39%
4,CCN(CC)CCCC(C)Nc1ccnc2cc(Cl)ccc12 (stereo not given),-0.388%
5,Cc1nc2cnc3ccc(C#Cc4cccnc4)cc3c2n1-c1ccc(C(C)(C)C#N)cc1,1.13%
6,CCn1nnc2c(N3CCOCC3)nc(-c3ccc(NC(=O)Nc4ccc(C(=O)N5CCN(C)CC5)cc4)cc3)nc21,4.68%
7,CC(Sc1nc2ccccc2[nH]1)C(=O)NN=Cc1cc(Br)ccc1O (stereo not given),-0.944% [at 4.15 µM]
8,CO[C@@H]1C(N(C)C(=O)c2ccccc2)C[C@H]2O[C@]1(C)n1c3ccccc3c3c4c(c5c6ccccc6n2c5c31)C(=O)NC4=O (stereo not given in full),17.3%
9,Clc1ccc2c(N3CCN(CCCN4CCN(c5ccnc6cc(Cl)ccc56)CC4)CC3)ccnc2c1,-2.19% [at 23.2 µM]
10,COc1cc2c(Oc3ccc(NC(=O)C4(C(=O)Nc5ccc(F)cc5)CC4)cc3F)ccnc2cc1OCCCN1CCOCC1,17.9%
11,CCCCN(CCCC)CC(O)c1cc(Cl)cc2c1-c1ccc(Cl)cc1C2=Cc1ccc(Cl)cc1 (stereo not given),-1.5%
12,O=C(Nc1ccc([N+](=O)[O-])cc1Cl)c1cc(Cl)ccc1O,99.3%
13,CN[C@@H]1C[C@H]2O[C@@](C)([C@H]1OC)n1c3ccccc3c3c4c(c5c6ccccc6n2c5c31)C(=O)N[C@H]4O,-0.206%
14,CC(C)n1nc(-c2ccc3oc(N)nc3c2)c2c(N)ncnc21,-0.709%
15,C[C@H]1Cc2c([nH]c3cc(Cl)c(F)cc23)[C@@]2(N1)C(=O)Nc1ccc(Cl)cc12,-0.548%
16,CCN[C@H]1C[C@H](C)S(=O)(=O)c2sc(S(N)(=O)=O)cc21,37.3%
17,COCCn1c2c([n+](Cc3cnccn3)c1C)C(=O)c1ccccc1C2=O,-1.3%
18,NC1CCC(Nc2nc(Nc3ccc(C(=O)N4CCCCC4)cc3)c3ncn(-c4cccc(F)c4)c3n2)CC1 (stereo not given),-0.546%
19,COC(=O)[C@]12CCC(C)(C)C[C@@H]1[C@@H]1C(=O)C=C3[C@@]4(C)C=C(C#N)C(=O)C(C)(C)[C@@H]4CC[C@@]3(C)[C@]1(C)CC2,41.4%
20,CO[C@H]1C=CC=C(C)C(=O)NC2=CC(=O)C(NCCN(C)C)=C(C[C@@H](C)C[C@H](OC)[C@@H](O)[C@@H](C)C=C(C)[C@@H]1OC(N)=O)C2=O,-0.262%

# Reference: PubChem BioAssay AID743366 (National Center for Advancing Translational Sciences (NCATS), 2014)
